The panel holds about 83,000 compounds, 20% with a hit somewhere; the sample as a whole holds those more often.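 Cell lines were cultured in 96-well plates, exposed to a single compound concentration, and assessed for percent growth 48 hours later.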 Values without a mark were called inactive. Calls of active or inactive are those of the source. The calls were made as follows: active = growth percent below 10; inactive = the rest.

Common to all, as to test: NCI-60 one-dose screen, 48 h (100 = growth as untreated, 0 = no growth, -100 = all killed)
What all share (settings): 10 µM unless noted

The subject of assay [1] is NCI-H23 lung.
The subject of assay [2] is NCI-H226 lung.
Assay [3] has as its system NCI-H322M lung.
Assay [4] concerns HOP-62 NSCLC.
In assay [5] the test system is NCI-H460 lung.
Assay [6] relates to HOP-92 NSCLC.
The subject of assay [7] is NCI-H522 lung.
Assay [8] has as its system A549/ATCC NSCLC.
Assay [9] deals with 786-0 renal.
The test system of assay [10] is COLO 205 colon.
For assay [11], the system named is DU-145 prostate.
Assay [12] has as its system K-562 leukemia.
The test system of assay [13] is MALME-3M melanoma.
For assay [14], the system named is MDA-MB-231 breast.
For assay [15], the system named is RXF 393 renal.
Assay [16] deals with SF-268 CNS.
For assay [17], the system named is SF-295 CNS.
The subject of assay [18] is SF-539 CNS.
Assay [19] relates to UACC-257 melanoma.
The subject of assay [20] is M14 melanoma.

For `O=C(c1ccccc1)N1N=C(c2ccc(-n3ccc(C(F)(F)F)n3)c(F)c2)CC1c1ccc[nH]1` (stereo not given), the growth in [1] was 104%; in assay [2], 108%; in [3] it was 98.7%; in [4] it was 122%; in assay [5], 102%; in assay [6], 141%. Besides, the growth in assay [7] was 89.9%; in assay [8], 99.9%; in [9], 97.1%; in assay [10] it was 116%; in assay [11] it was 111%; in assay [12] it was 96.5%. Also, the growth in [13] was 101%; in [14] it was 99.5%; in assay [15], 112%; in [16] it was 104%; in [17], 105%; in [18], 109%. The growth in [19] was 95.6%; in assay [20] it was 107%.
In the case of `CC1=C(C(=O)/C=C/c2c[nH]c3ccccc23)C(c2ccccc2)NC(=S)N1` (stereo not given), the growth in assay [1] was 94.5%; in assay [2] it was 80.4%; in [3], 101%; in assay [4], 97.9%; in assay [5], 99.6%; in assay [6], 90.1%. Moreover, the growth in assay [7] is 89%; in assay [8] it was 106%; in assay [9], 102%; in assay [10] it was 121%; in assay [11] it was 113%; in [12], 90.1%. Also, the growth in assay [13] is 97.7%; in assay [14], 85.3%; in assay [15], 105%; in assay [16], 92.7%; in [17], 97.6%; in assay [18], 98.2%. Further, the growth was 102% in assay [19] and 94.4% in [20].
Regarding `COc1ccc(C/C(=C(\C)c2ccc(OCCN3CCCC3)cc2)c2ccc(OCCN3CCCC3)cc2)cc1`, the growth in assay [1] was 83.9%; in [2] it was 84.4%; in assay [3], 81.7%; in [4], 80.3%; in assay [5] it was 6.71% (active); in [6] it was 26.4%. Besides, the growth in [7] was 56.8%; in assay [8] it was 69.3%; in [9], 69.1%; in [10], -25.8% (active); in assay [11], 70%; in assay [12], -64.1% (active). For the same molecule, the growth in assay [13] was 47.1%; in [14], 17.8%; in assay [15] it was 55.7%; in assay [16], 69.9%; in [17], 34.2%; in assay [18], 29.9%. The growth is 63.9% in [19] and -64.8% (active) in assay [20].
On to `CCOC(=O)c1ccc2c(c1)ncn2-c1ccc(NC(=O)Nc2cccc(C)c2)cc1`, for which the growth is 78.5% in assay [1]; 93.8% in assay [2]; 87.9% in assay [3]; 81.8% in [4]; 102% in assay [5]; 117% in assay [6]. Besides, the growth in [7] is 61.3%; in assay [8], 103%; in assay [9], 79.2%; in assay [10] it was 74.3%; in assay [11], 71.9%; in [12], 18%. The growth in assay [13] was 96.2%; in assay [14], 52.5%; in assay [15], 84.5%; in assay [16], 95.4%; in [17], 57.6%; in assay [18], 49.2%. Besides, the results for the growth in assay [19] and in [20] were 94% and 64.5%, respectively.
As for `N#Cc1c(NC(=O)NCc2ccccc2)sc2c1CCCCC2`, the growth in [1] was 37.5%; in assay [2], 22.5%; in [3], 44.9%; in assay [4], 34.2%; in assay [5], 0.445% (active); in assay [6], 44.8%. Also, the growth was 12.1% in [7]; 25.5% in assay [8]; 26.3% in assay [9]; 2.15% (active) in assay [10]; 3.54% (active) in assay [11]; 12.7% in assay [12]. Moreover, the growth was 44.7% in assay [13]; 10.7% in assay [14]; -3.29% (active) in assay [15]; 41% in [16]; 19.9% in assay [17]; -5.27% (active) in assay [18]. Besides, the growth was 61.6% in [19] and 10.9% in assay [20].
As for `COc1cc2oc(-c3cccc(C(=O)Nc4ccc5c(c4)OCO5)c3)cc(=O)c2c(O)c1OC`, the growth is 72.7% in assay [1]; 78.5% in assay [2]; 81% in assay [3]; 60.4% in assay [4]; 54.3% in assay [5]; 73% in assay [6]. Further, the growth in assay [7] was 76%; in assay [8] it was 74.9%; in assay [9], 64.3%; in assay [10], 94.8%; in assay [11], 80.4%; in assay [12], 94.5%. For the same molecule, the growth in assay [13] is 88.1%; in assay [14], 68.1%; in assay [15] it was 81.5%; in assay [16], 58.7%; in assay [17], 92.1%; in assay [18], 88.8%. Moreover, the values for the growth in [19] and in assay [20] were 78.2% and 89.7%, respectively.
In the case of `CCN(CC)CCCC(C)Nc1cc(O)cc2cccnc12` (stereo not given), the growth in assay [1] is 98.8%; in [2] it was 112%; in assay [3] it was 110%; in assay [4], 104%; in assay [5], 108%; in assay [6] it was 89.4%. Also, the growth in [7] is 125%; in assay [8], 96.2%; in [9], 118%; in assay [10], 74.5%; in assay [11], 113%; in assay [12] it was 87.4%. For the same molecule, the growth in assay [13] is 128%; in assay [14], 69.4%; in [15] it was 105%; in assay [16] it was 98.6%; in assay [17], 104%; in assay [18], 103%. Also, the growth in [19] was 93.8%; in assay [20], 113%.
`O=Cc1cc2ccccc2nc1Oc1ccc(C(F)(F)F)cc1`: the growth is 85.3% in assay [1]; 76.9% in assay [2]; 94.9% in assay [3]; 80.9% in assay [4]; 98.8% in assay [5]; 52.8% in assay [6]. The growth in assay [7] is 85.4%; in [8], 98.4%; in assay [9] it was 101%; in [10], 83.6%; in assay [11], 98.4%; in assay [12], 59%. In addition, the growth in assay [13] is 96%; in assay [14], 75.7%; in assay [15] it was 91.9%; in assay [16], 83.4%; in assay [17], 82.9%; in [18], 97.8%. Moreover, the growth in [19] is 107%; in assay [20], 99.8%.
Consider `Cc1ccc(NC(C(=O)c2ccccc2)c2ccccc2)cc1` (stereo not given), for which the growth is 59.5% in [1]; 75.3% in assay [2]; 97.3% in assay [3]; 80.2% in assay [4]; 46.9% in [5]; 39.8% in assay [6]. Moreover, the growth was 34.4% in [7]; 58% in assay [8]; 75.5% in assay [9]; 41.9% in [10]; 58.2% in assay [11]; 46.5% in assay [12]. In addition, the growth in [13] was -2.02% (active); in assay [14], 72.4%; in assay [15], 95.2%; in assay [16] it was 68.6%; in [17], 53.2%; in assay [18], 78.4%. Moreover, the figures for the growth in assay [19] and in [20] were 10.5% and 77.6%, respectively.
In the case of `CCN1C(=O)/C(=C/C(=O)OC)S/C1=N\NC(=O)c1cc2ccc1/C=C\c1ccc(cc1)/C=C\2`, the growth in [1] was 99.6%; in assay [2], 92.7%; in assay [3] it was 92.3%; in assay [4], 101%; in [5] it was 104%; in assay [6], 81.6%. In addition, the growth in assay [7] is 59.7%; in assay [8] it was 96.6%; in assay [9], 90.6%; in assay [10] it was 108%; in assay [11], 108%; in [12], 54.2%. Also, the growth was 91.9% in [13]; 96.1% in assay [14]; 101% in assay [15]; 97.8% in assay [16]; 96.9% in assay [17]; 90.2% in assay [18]. Moreover, the growth in assay [19] was 92.7%; in assay [20] it was 87.1%.
Take `COc1ccc(C(=O)NNc2nc(Cl)nc(N3CCN(C(c4ccccc4)c4ccccc4)CC3)n2)cc1`: the growth in assay [1] is 3.63% (active); in [2], 90.1%; in [3], 57.6%; in assay [4], 86.5%; in assay [5], 101%; in assay [6], 74%. Also, the growth in assay [7] was -33% (active); in [8], 92.6%; in assay [9] it was 69.1%; in assay [10] it was 60.5%; in [11], 67.7%; in assay [12] it was -16.5% (active). For the same molecule, the growth in assay [13] was 46.3%; in [14] it was -1.74% (active); in assay [15], 9.64% (active); in assay [16] it was 86.6%; in assay [17] it was 96.8%; in assay [18], 33.4%. Also, the growth in assay [19] was 65.2%; in assay [20], 31.3%.
In the case of `CC(=O)N1c2ccccc2NC2=C(C(=O)NC2(C)C)C1c1ccco1` (stereo not given), the growth in assay [1] was 91.2%; in [2] it was 96.8%; in assay [3], 94.9%; in assay [4], 112%; in assay [5], 98.4%; in assay [6] it was 67.2%. Moreover, the growth in [7] was 75.7%; in [8] it was 96.5%; in assay [9], 93.9%; in assay [10], 77.7%; in assay [11], 100%; in [12], 77.1%. Besides, the growth in [13] was 80.5%; in assay [14], 96.4%; in assay [15], 58%; in assay [16] it was 77.2%; in assay [17] it was 96.6%; in assay [18], 94.6%. Further, the growth in assay [19] is 75.1%; in assay [20], 68.6%.
On to `O=C1c2ccc3c4c(ccc(c24)C(=O)N1CCCNCc1ccccc1Cl)C(=O)N(CCCNCc1ccccc1Cl)C3=O`, for which the growth in assay [1] is -51.9% (active); in assay [2] it was -57.1% (active); in assay [3] it was -66.2% (active); in [4], -19.8% (active); in [5], -52.1% (active); in assay [6], -7.21% (active). Besides, the growth was -83.1% (active) in assay [7]; -84.1% (active) in assay [8]; -32.8% (active) in assay [9]; -15.9% (active) in assay [10]; -86.5% (active) in assay [11]; -38.2% (active) in assay [12]. The growth in [13] was -72.9% (active); in [14], 16.7%; in assay [15], -94.2% (active); in [16] it was -30.2% (active); in assay [17], -52.2% (active); in assay [18] it was -67.6% (active). Further, the values for the growth in [19] and in assay [20] were -90.6% (active) and -56.5% (active), respectively.
Turning to `COc1ccc(C(=O)/C=C/c2cc3ccccc3n3nnnc23)cc1`, the growth in assay [1] is 103%; in [2], 105%; in [3], 103%; in [4], 103%; in [5], 112%; in assay [6] it was 109%. The growth in [7] was 94%; in assay [8], 105%; in assay [9], 91.4%; in assay [10], 122%; in [11], 115%; in assay [12], 91.8%. For the same molecule, the growth in assay [13] is 108%; in assay [14], 106%; in assay [15], 106%; in assay [16] it was 108%; in assay [17], 102%; in [18], 107%. Besides, the values for the growth in [19] and in assay [20] were 114% and 110%, respectively.

Values taken from PubChem BioAssay (NCI).
